# Results from PubChem BioAssay (NCI).
# Several values for one entry are separate records, joined by “and”; a condition that tells them apart may be missing. Equal entries are not always repeated. About 83,000 compounds went through this panel and 20% of them were active in at least one assay; those are over-represented in the sample as a whole.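 Testing used 96-well plates and a 48-hour single-concentration exposure. Example: -40 means 40% of the starting cells died.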 Activity calls are given as the source filed them.
# Tested on: ACHN renal
# Experiment: NCI-60 one-dose screen, 48 h (100 = growth as untreated, 0 = no growth, -100 = all killed)
# Conditions: 10 µM unless noted
# Experimental: Growth inhibition of the ACHN human tumor cell line is measured as a screen for anti-cancer activity. Cells are grown in 96 well plates and exposed to the test compound for 48 hours. Compounds are tested at a single concentration, which is 10^-5 M for most compounds. The reported endpoint is percent growth (GI% or GIPRCNT), where numbers from 0 - 100% represent growth inhibition, and numbers from -100% - 0 represent cell death. For example, a value of 40 represents 60% growth inhibition. A value of 0 means no net growth occurred over the course of the experiment. A value of -40 indicates 40% of cells at the beginning of the experiment died by the end of the experiment. A value of -100 means all cells are dead at the end of the experiment.
# NCI-60 Human Tumor Cell Lines Screen was performed using the standard one-dose NCI protocol, which is described in more detail at https://dtp.cancer.gov/discovery_development/nci-60/default.htm.
# Compounds with GIPRCNT values below 10 were considered active. Activity score was based on GIPRCNT using the following formula: […]
# Score is 0 for GIPRCNT values of 100 or above, 50 for GIPRCNT values of 0, and 100 for GIPRCNT values of -100.
row,Compound,growth
1,O=C(/C=C/c1ccccc1Cl)Nc1ncc(Cc2cc(Cl)ccc2Cl)s1,31.3% (inactive)
2,CN1CCN(Cc2ccc(NC(=O)c3cncc(C#Cc4cnc(N)nc4)c3)cc2C(F)(F)F)CC1,7.78% (active)
3,O=C(CCCCCCNC(=O)c1csc(Br)n1)NO,13.9% (inactive)
4,CNC(=O)c1cc(Oc2ccc3c(c2)sc2nc(-c4ccc(N(C)C)cc4)cn23)ccn1,21.7% (inactive)
5,CC1=Cc2ccccc2OC12C=Cc1ccccc1O2 (stereo not given),88.4% (inactive)
6,CCNCCOc1ccc(/C(=C(/CC)c2ccc(Cl)cc2)c2ccc(OCCCN(C)C)cc2)cc1,-98% (active)
7,CC[C@]12CC(C(=O)OC)=C3Nc4ccccc4[C@@]34CCN(C14)[C@@H]1c3cc4c(cc3O[C@@H]1[C@H]2O)NC1=C(C(=O)OC)C[C@@]2(CC)C3N(CC[C@@]143)C[C@H]1O[C@H]12 (stereo not given in full),11.1% (inactive)
8,Brc1cc(-c2cc(-c3ccc4c(c3)OCCO4)[nH]n2)cs1,56% (inactive)
9,O=C(NCCNc1cc(-c2cn(-c3ccccc3)nc2-c2cccc(O)c2)ccn1)Nc1cc(C(F)(F)F)cc(C(F)(F)F)c1,96.9% (inactive)
10,C/C(=N\NC(N)=S)c1nnn(-c2ccc([N+](=O)[O-])cc2)c1C,97% (inactive)
11,CC1CC(=O)C2=C(C1)Nc1ccc(Br)cc1CC2c1c[nH]c2ccc(Br)cc12 (stereo not given),48.6% (inactive)
12,NS(=O)(=O)c1nnc(/N=C/c2c(O)[nH]c3ccccc23)s1,93.7% (inactive)
13,C=C(C)[C@@H]1CC[C@]2(C(=O)O)CC[C@]3(C)[C@H](CC[C@@H]4[C@@]5(C)C/C(=C/c6ccccn6)C(=O)C(C)(C)[C@@H]5CC[C@]43C)[C@@H]12,35.9% (inactive)
14,CCc1nnc(NC(=O)c2cc(-c3ccc(Cl)cc3Cl)oc2C)s1,50.9% (inactive)
15,COC(=O)CCSC1=C(C)C(=O)c2ccccc2C1=O,82.6% (inactive)
16,CS(=O)(=O)c1nccc(-c2c(-c3cccc(OCc4ccc(Cl)c(C(F)(F)F)c4)c3)nc3sccn23)n1,71.9% (inactive)
17,NS(=O)(=O)c1cccc(Nc2nc(SCC(=O)c3ccc(Cl)cc3)nc3c2CCC3)c1,92.4% (inactive)
18,O=C(CCCCCCN1CC(=O)N2[C@@H](c3cccs3)c3[nH]c4ccccc4c3C[C@H]2C1=O)NO,96.7% (inactive)
19,Brc1cc(-c2cc(-c3ccc4c(c3)OC=CO4)[nH]n2)cs1,93.7% (inactive)
20,COc1ccc2c(c1)c(/C=N/Nc1ccnc3cc(Cl)ccc13)cn2C,-97.3% (active)

row,Compound,growth
1,CC(=O)N(O)CCCCCNC(=O)CCC(=O)N(O)CCCCCNC(=O)CCC(=O)N(O)CCCCCN(CCCCCCCCCC[P+](c1ccccc1)(c1ccccc1)c1ccccc1)CCCCCCCCCC[P+](c1ccccc1)(c1ccccc1)c1ccccc1,29.7% (inactive)
2,O=C1[C@@H]2Cc3c([nH]c4ccccc34)[C@@H](c3ccc(Cl)cc3)N2C(=O)CN1C1CCN(Cc2ccccc2)CC1,51.4% (inactive)
3,CSc1ccc(/C(=N/N=C(N)N)c2ccc(Cl)cc2)cc1,15% (inactive)
4,CC(Nc1ncnc2ccc(-c3cnc4cnccn34)cc12)c1ccccc1 (stereo not given),22.8% (inactive)
5,COc1ccccc1/C=C1\Oc2ccc(O)c(O)c2C1=O,101% (inactive)
6,FC(F)(F)c1cc(Br)cc(-c2cc(-c3ccc4c(c3)OCCO4)[nH]n2)c1,28.9% (inactive)
7,CN1CC[C@@H]2[C@@]3(C)CC[C@H](O)C(C)(C)[C@@H]3CC[C@@]2(C)[C@]2(C)CC[C@@]3(CO)CCC(C)(C)C[C@@H]3C12 (stereo not given in full),99.8% (inactive)
8,NS(=O)(=O)c1ccc(Nc2nc(N/N=C/C=C/c3ccccc3)nc(Nc3ccccc3)n2)cc1,38.5% (inactive)
9,Cc1ccccc1Nc1nc(SC(C)C)nc(-c2ccccc2)c1C#N,13.4% (inactive)
10,CCOC(=O)C1=C(C)NC(C)=C(C(=O)OC(C)C)C1c1cccc(C#N)c1 (stereo not given),96.7% (inactive)
11,CCOC(=O)c1c(NC(=O)c2ccc(C(F)(F)F)cc2)sc2c3c(ccc12)OCN(C)C3,-14.5% (active)
12,CC1=C(C)C(=O)C(Nc2cccc(C(F)(F)F)c2)=C(Br)C1=O,72.3% (inactive)
13,O=C(N/N=C\c1ccc([N+](=O)[O-])cc1)c1ccc2nc(-c3ccc(Br)cc3)[nH]c2c1,34.1% (inactive)
14,CCOC(=O)c1ccc(NC2=C(Cl)C(=O)c3nc(C)ccc3C2=O)cc1,-9.88% (active)
15,C#C[C@]1(O)CC[C@H]2[C@@H]3CC=C4c5sc(N(C)c6ccccc6)nc5CC[C@]4(C)[C@H]3CC[C@@]21C,92.1% (inactive)
16,CC1=C(SCC(=O)OCCCCCC(C)C)C(=O)c2ccccc2C1=O,85.7% (inactive)
17,COc1cccc2c1[C@H](OC)[C@]13O[C@@]1(C2=O)[C@H](O)[C@H](C)[C@@](O)(C(=O)[C@@H]1O[C@H]1C)[C@@H]3O,1.83% (active)
18,CCCCCCCCCC(=O)NC(C)(C)C(=O)N1CCC[C@H]1C(=O)N[C@@H](CC(C)C)C(=O)N[C@@](C)(CC)C(=O)N[C@@H](CCC(N)=O)C(=O)N[C@H](CCC(N)=O)C(=O)NC(C)(C)C(=O)NC(C)(C)C(=O)N[C@@H](CCC(N)=O)C(=O)N[C@H](CC(C)C)C(=O)N[C@H](CO)CC(C)C,-85.3% (active) and 18.4% (inactive)
19,CCN(CC)c1ccc(/C=N/NC(=O)c2ccc(NS(C)(=O)=O)cc2)cc1,10.9% (inactive)
20,CCOC(=O)c1ccc(NC2=CC(=O)C(C)=C(C)C2=O)cc1,89.9% (inactive)
